# Screening data as filed in PubChem BioAssay.
# Hits are enriched below; roughly 17% of the tested compounds scored in any of these assays.
# HepG2 viability – HepG2 cytotoxicity, counter-screen for TGF-b inhibitors | AID 588856 | HepG2 CAGA-GFP viability, ATP luminescence, 18 h | actives 0.76% (n = 410,000) | Potency, µM (top dose mostly 46.1 µM), for inactives: at the highest dose activity change, negative = cytotoxicity, usual class: cytotoxic
#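 CellTiter-Glo luminescence gave cytotoxicity after 18 hours at 37 degrees C. The cells were HepG2 CAGA-GFP in 1% FBS DMEM, stimulated with 500 pg/mL TGF-beta after compound addition. %Activity was normalised to no-cell wells (complete cell-killing) and DMSO (no toxicity), and curves were fitted and classified.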
# DT40 TDP1 CPT – growth inhibition of DT40 Tdp1-/-;hTDP1 cells with camptothecin (screen for TDP1 inhibitors); chicken DT40 Tdp1-/-;hTDP1 cells + 20 nM CPT, ATP luminescence, 48 h; Potency, µM (titrated, usually from 46.2 µM), for inactives: at the top dose activity change, negative = growth inhibition, most hits filed as inhibitors; actives 12% (n = 420,000); AID 686979; also: % is scaled to controls: 0 for no effect and ±100 for the full control effect; nearly all actives have a fitted effect of over 55% in size
#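 Cell growth measured by CellTiter-Glo luminescence after a minimum 48 h, 37 C compound exposure with 20 nM CPT in Tdp1-knockout DT40 cells stably expressing hTDP1, seeded 400/well; qHTS titration format.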
# HT1080NT lethal – kills 2HG-producing HT-1080-NT fibrosarcoma cells | HT-1080-NT fibrosarcoma viability, CellTiter-Glo ATP luminescence, 48 h | Potency, µM (doses to about 46.1 µM), without a hit: at the top dose activity, negative = less viability, most hits filed as cytotoxic | actives 1.6% (n = 360,000) | AID 686970;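 also: NT is the 2HG producing partner of a matched IDH1 knockdown line; 0% = DMSO-treated cells and -100% = media-only wells without cells; nearly all actives have a fitted effect of over 55% in size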
#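 Toxicity toward the 2HG-producing NT line was scored as %Activity, normalised to DMSO and no-cell wells, from CellTiter-Glo luminescence after 48 hours' treatment.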
# DT40 TDP1 no CPT – qHTS for Inhibitors of human tyrosyl-DNA phosphodiesterase 1 (TDP1): qHTS in cells in absence of CPT. AID 686978, 2013. actives 15% (n = 420,000). Potency, µM (highest dose often 46.2 µM), for inactives: at the top dose activity change, negative = growth inhibition, most hits filed as inhibitors. DT40 Tdp1-/- hTDP1 cells, no CPT, ATP luminescence, 48 h; also: % is scaled to controls: 0 for no effect and ±100 for the full control effect; nearly all actives have a fitted effect of over 55% in size
#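 Luminescent ATP content (CellTiter-Glo) served as the growth readout. Knockout chicken DT40 cells expressing human TDP1 were exposed to compounds without camptothecin for a minimum 48 hr at 37 °C.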
# TGFb SMAD3 inh – blocks TGF-b signaling; HepG2 CAGA-GFP TGF-b/SMAD3 reporter, GFP fluorescence, 18 h; TGF-beta stimulated, 500 pg/mL final; Potency, µM (doses to about 46.1 µM), for inactives: at the highest dose activity, negative = inhibition, hits mostly inhibitors; actives 1.2% (n = 410,000); AID 588855; also: % is scaled to controls: 0 for no effect and ±100 for the full control effect; nearly all actives have a fitted effect of over 65% in size
#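 First, reporter cells (HEPG2 CAGA-GFP) rested 2 h at 37 degrees C. Next, compounds were pinned in and TGF-beta added to 500 pg/mL final. After 18 h, GFP was imaged per cell and summed per well.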
# HT1080 IDH1KD tx – kills HT-1080 cells with IDH1 knockdown; Potency, µM (highest dose often 46.1 µM), for inactives: at the highest dose activity, negative = toxicity, usual class: cytotoxic; actives 2% (n = 360,000); AID 686971; HT-1080 IDH1 knockdown viability, ATP luminescence, 48 h;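 also: 0% = DMSO wells and -100% = cell-free medium wells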
#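 % activity derives from luminescence (CellTiter-Glo), normalised to DMSO and no-cell wells. HT-1080-IDH1KD cells, 750/well, had 48 h compound exposure at 37 °C.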
# The depositor's hits bear a star; ? = inconclusive; . = no result given; ! = not confirmed by another sample; [ ] = remark or other dose. Calls follow the shape of the dose curve; as a rule, active = well fitted curve in the direction sought with a large enough effect; inconclusive = small, poorly fitted or top-dose-only effect, or another doubt; inactive = no such curve, though single readings can be large; an effect the other way counts as inactive or inconclusive. Potency is read from the fitted curve at half-maximal effect.
SMILES,HepG2 viability,DT40 TDP1 CPT,HT1080NT lethal,DT40 TDP1 no CPT,TGFb SMAD3 inh,HT1080 IDH1KD tx
O=C(C1CC(c2ccc(Cl)c(Cl)c2)=NO1)N1CCC2(CC1)OCCO2 (configuration not stated),-1.0%,14.6µM*,-2.5%,14.6µM*,0.1%,-4.5%[9.24 µM]
C=CCn1c(O)c(/C=N/N2CCCCC2c2cccnc2)c(=O)[nH]c1=S (configuration not stated),17.2%,-21.4%,6.9%,?,-3.9%,12.9%
COc1cccc(C)c1NC1=NCCO1,-2.1%,-8.9%,0.8%,-21.6%,6.2%,-15.8%
COCCO[C@H]1CC[C@@]2(C)C(=CCC3C2CC[C@@]2(C)C3CC[C@]2(C)O)C1 (some centres not stated),-25.6%,?,-7.0%,11.6µM*,39.0%,-4.4%
COC(=O)C1=C(c2cc3ccccc3o2)C[C@@H]2CC[C@H]1N2C(=O)NCc1ccccc1,-21.1%,?,-9.9%,.,?,-11.5%
CCC(C)NC(=O)CN1C(=O)CN=C(c2ccccc2)c2ccccc21 (configuration not stated),-17.6%,-10.2%,?,-11.9%,2.1%,21.0%
CC(=O)N1N=C2C3CCN(CC3)C2C1c1cccc2ccccc12 (configuration not stated),-7.8%,-1.1%,0.0%,-7.7%,0.1%,-1.7%
CCOC(=O)[C@]12Cc3cc(Cl)ccc3[C@H]1N(C1CCCCC1)C(=O)c1cc(OC)ccc12,.,0.517µM*,2.31µM*,0.517µM*,.,1.84µM*
Cc1ccc(C2(O)CN3CCC2CC3)cc1 (configuration not stated),2.9%,20.5%,4.0%,19.3%,10.5%,3.2%
CC1(C(=O)O)CCC2(C)CCC3(C)C(=CC(=O)C4C5(C)CCC(=O)C(C)(C)C5CCC43C)C2C1 (configuration not stated),-49.6%,-14.0%,1.4%,-15.5%,-9.1%,-5.0%
COCC(=O)N1CCC2(CCCN(Cc3ccncc3)C2)CC1,.,3.6%,.,-10.6%,.,.
COC(=O)C1=C(c2ccc(F)cc2F)C[C@@H]2CC[C@H]1N2C(=O)NCc1ccc(C(F)(F)F)cc1,-16.5%,?,-1.6%,20.6µM*,?,-4.0%
CCN(CC)CCO[C@H]1CC[C@@]2(C)C(=CC[C@@H]3[C@H]2CC[C@]2(C)C(=O)CC[C@H]32)C1,.,2.37µM*,.,2.37µM*,.,.
CCOc1ccccc1NC(=O)c1ccccc1N(C)S(=O)(=O)c1ccc(C)cc1,-15.0%,?,-7.4%,?,-2.8%,-16.0%
Nc1ccc(C2(c3ccc(N)cc3)CN3CCC2CC3)cc1,-11.3%,18.4µM*,5.6%,13µM*,-3.4%,11.0%
O=C(Cc1ccccc1)OC(COCc1ccccc1)CN1CCOCC1 (configuration not stated),4.9%,-4.7%,-3.7%,-18.0%,33.4%,-1.1%
COC(=O)C1=C(c2cc3ccccc3o2)C[C@@H]2CC[C@H]1N2C(=O)NC(C)C,10.7%,23.1µM*,-0.4%,16.4µM*,12.5%,-6.4%
O=[N+]([O-])c1cc(C(F)(F)F)c(Cl)c([N+](=O)[O-])c1Nc1ncc(C(F)(F)F)cc1Cl,2.51µM*,0.1µM*,.,0.0251µM*,1.78µM*,.
O=C(Oc1ccccc1)N1CCC2(CCCN(C(c3ccccc3)c3ccccc3)C2)CC1,.,9.7%,.,-13.4%,.,.
Cc1cc(OC(C)C(=O)NCc2ccncc2)c2c3c(c(=O)oc2c1)CCCC3 (configuration not stated),16.4%,23.1µM*,-0.4%,?,4.4%,-0.7%
Cc1ccc2c(=O)n(-c3cccc(Cl)c3)c(=O)[nH]c2c1,-3.6%,?,.,?,?,.
COC(=O)C1=C(c2ccc(OC)c(OC)c2)C[C@@H]2CC[C@H]1N2C(=O)NC1Cc2ccccc2C1,-3.8%,?,11.2%,-25.8%,?,3.6%
Cc1ccc(CCNC(=O)c2cc3cc(S(=O)(=O)N4CCCCC4)ccc3n2C)cc1,-3.5%,7.31µM*,.,2.91µM*,-0.3%,.
CCCCN1CCS(=O)(=O)N(Cc2ccccc2Br)CC(C(=O)OC)C1 (configuration not stated),0.3%,?,-14.0%,?,?,-9.1%
COC(=O)C1=C(c2ccc(OCc3ccccc3)cc2)C[C@@H]2CC[C@H]1N2C(=O)NCc1ccc([N+](=O)[O-])cc1,1.3%,20.6µM*,-5.0%,11.6µM*,?,-7.9%
SMILES,HepG2 viability,DT40 TDP1 CPT,HT1080NT lethal,DT40 TDP1 no CPT,TGFb SMAD3 inh,HT1080 IDH1KD tx
C[C@@H]1O[C@@H](O[C@H]2CC[C@]3(C=O)C4CC[C@]5(C)[C@@H](C6=CC(=O)OC6)CC[C@]5(O)[C@@H]4CC[C@]3(O)C2)[C@H](O)[C@H](O)[C@H]1O (some centres not stated),.,0.366µM*,.,0.326µM*,.,.
Cc1ccc2c(c1)C1CN(C)CCC1N2C(=O)c1cn(-c2ccccc2)nc1-c1ccccc1 (configuration not stated),-44.0%,?,.,16.4µM*,?,20.6µM*
COC(=O)C1=C(c2ccc3ccccc3c2)C[C@@H]2CC[C@H]1N2C(=O)NCC1CC1,-11.6%,11.6µM*,-3.1%,9.2µM*,-25.5%,0.1%
COC(=O)C1C2c3ccccc3C(c3ccccc32)C1C(=O)OC (configuration not stated),4.4%,-22.4%,-3.4%,?,22.0%,-0.2%
C=CCn1c(O)c(C(CC)=NCCCO)c(=O)[nH]c1=O,14.1%,-5.9%,9.9%,8.2µM*,-0.7%,8.4%
Cc1cc(N(CCCl)CCCl)ccc1C=NNC(=O)Cc1cc(=O)oc2cc(O)ccc12,-7.7%,11.6µM*,-17.0%,?,-6.6%,-22.4%
CCCCCNC(=O)C(c1ccncc1)n1c(=O)c(-c2cc3ccccc3[nH]2)nc2ccccc21 (configuration not stated),.,16.4µM*,?,?,.,16.4µM*
C[C@]12CC[C@H](OS(=O)(=O)O)CC1=CC[C@@H]1[C@@H]2CC[C@]2(C)C(=O)CC[C@@H]12,2.4%,8.2%,5.4%,5.2%,2.0%,7.4%
COc1ccc(CCNCc2c(OC)ccc3ccccc23)cc1,-54.2%,13µM*,?,13µM*,-2.3%,-24.2%
O=c1c2ccccc2nc(-c2ccccc2)n1-c1ccccc1O,0.7%,?,-16.6%,?,-3.9%,-18.3%
CCCOP(=O)(OCCC)C(NC(=O)c1ccccc1)=C(Cl)Cl,-8.6%,9.2%,4.3%,7.4%,-2.3%,0.3%
CC[N+]12CCC(CC1)C(=C(c1ccccc1)c1ccccc1)C2,-19.3%,?,-11.7%,16.4µM*,2.2%,-8.5%
Cc1nc2ccccc2c(=O)n1-c1c(Cl)cccc1Cl,-5.5%,23.1µM*,-19.0%,18.4µM*,-9.7%,-14.5%
